Measurements taken from PubChem BioAssay (Tox21).
Inconclusive results are not listed. A number with no mark means an inactive call. Active and inactive are the calls of the source. Calls follow the shape of the dose curve; as a rule, active = well fitted cell-killing curve with a large enough effect in the repeat runs; inconclusive = weak or mixed curves, or effect the other way; inactive = flat fitted curve, though single readings scatter.

assay: qHTS assay to identify small molecule antagonists of the constitutive androstane receptor (CAR) signaling pathway - cell viability counter screen (AID 1224837); conditions: HepG2-CYP2B6-hCAR viability, CellTiter-Fluor, 23 h, co-treated with 50 nM CITCO; series mostly up to 92.4 µM; activity change, negative = cytotoxicity: at the top concentration; also: nearly all actives have a fitted effect of over 45% in size
From the text: National Center for Advancing Translational Sciences [NCATS]
NIH Chemical Genomics Center [NCGC]
U.S. Environmental Protection Agency [EPA]
National Institutes of Environmental Health Sciences [NIEHS]
National Toxicology Program [NTP]
U.S. Food and Drug Administration [FDA]
The constitutive androstane receptor (CAR) is a nuclear receptor which regulates multiple drug metabolizing enzymes (DMEs) and transporters. Activating CAR will generally increase the transcription and subsequent translation of CYP2B6 and CYP3A4. These two DMEs represent about 50% of the drug metabolizing potential in the body. When CAR is deactivated, the metabolizing potential in the body will decrease, subsequently increasing the toxicity in the body or lowering the therapeutic potential of a pro-drug. Recently, there have also been studies performed indicating CARs role in energy metabolism and cancer therapy. Therefore, inhibiting CARs activity could have a potential effect on diabetes and cancer. Identifying environmental toxins and compounds which modulate CAR, through the use of the Tox21 10K compound collection, will be an important step in determining the toxicity and potential therapeutic effects these factors will have on the human body. To differentiate true CAR antagonists from cytotoxic substances, the assay is multiplexed with a cell viability assay.
Tox21 Assay Protocol Summary:
A double-stable (hCAR and CYP2B6-2.2kb) transfected cell line, derived from human hepatoma (HepG2) cells, was utilized for the duration of the quantitative high-throughput screens. The HepG2-CYP2B6-hCAR cells were dispensed at 2500 cells/4 uL/well in 1536-well white solid bottom plates using a Multidrop Combi. After the assay plates were incubated at 37 C/5% CO2 for 4 hrs, 23 nL of compounds at 15 concentrations (from 5-48 columns) or positive control (from 1 to 4 columns) were transferred to the assay plates using a Pintool station. One uL of CITCO (final concentration = 50 nM) was added, using a Flying Reagent Dispenser, inside each well. After a 23 hr incubation period at 37 C/5% CO2, 1 uL of CellTiter-Fluor reagent was added into each well of the assay plates using a Flying Reagent Dispenser. The fluorescence intensity in the plates was then measured using a ViewLux plate reader.
% is scaled to controls: 0 for no effect and ±100 for the full control effect.

Compound	activity change, negative = cytotoxicity	Potency
CC(=O)OCC(=O)[C@@]1(O)CC[C@H]2[C@@H]3CCC4=CC(=O)CC[C@]4(C)[C@H]3C(=O)C[C@@]21C	2.73% [at 42.5 µM]	–
C[C@H](NC(CCc1ccccc1)C(=O)O)C(=O)N1CCC[C@H]1C(=O)O (stereo not given in full)	-8.5% [at 42.5 µM]	–
CO/N=C(/C(=O)N[C@@H]1C(=O)N2C(C(=O)OCOC(=O)C(C)(C)C)=C(C)CS[C@H]12)c1csc(N)n1	11.3% [at 42.5 µM]	–
CCOC(=O)c1c(C)n(C)c2ccc(O)cc12	5.62% [at 42.5 µM]	–
ClC(Cl)(Br)Br	2.22%	–
CCCCCSCCCCC	6.14%	–
c1ccc([C@H]2CN3CCSC3=N2)cc1	0.657% [at 42.5 µM]	–
O=c1cc(-c2ccccc2)oc2ccccc12	–	inactive
C=C(C)CS(=O)(=O)O	5.33%	–
Nc1ccc(S(=O)(=O)Nc2ccnn2-c2ccccc2)cc1	3.82% [at 19 µM]	–
CN1C(=O)N(C)C(O)C1O (stereo not given)	3.61%	–
CN1CCCC1	0.763%	–
Nc1cc(=O)[nH]c(N)n1	2.54% [at 42.5 µM]	–
C1OCOCO1	-1.03%	–
CC(C)(C)c1nnc(NS(=O)(=O)c2ccccc2)s1	7.65% [at 42.5 µM]	–
O=C(O)Cc1ccc(CCNS(=O)(=O)c2ccc(Cl)cc2)cc1	-2.98% [at 42.5 µM]	–
Cc1ccc(Cl)cc1Cl	-1.51%	–
CCOC(=O)c1ccc(C)cc1	4.45%	–
Nc1c[n+](N2CCOCC2)no1	2.65% [at 42.5 µM]	–
CCN1CCC[C@H]1CNC(=O)c1cc(S(N)(=O)=O)ccc1OC	2.8% [at 42.5 µM]	–

Compound	activity change, negative = cytotoxicity	Potency
Cc1ccc(C#N)cc1	2%	–
CC1(C)CO[C@@H](CC(=O)O)CN1	2.42% [at 42.5 µM]	–
CC(C)(C)NCCNC(C)(C)C	-0.993%	–
N[C@@H](C(=O)N[C@@H]1C(=O)N2C(C(=O)O)=C(Cl)CS[C@H]12)c1ccccc1	8.33% [at 8.39 µM]	–
O=C[C@H](O)[C@@H](O)[C@H](O)[C@H](O)CO	3.11%	–
CC(=O)Nc1c(I)cc(I)c(C(=O)O)c1I	-2.13% [at 42.5 µM]	–
CC/C=C\CC/C=C/C(OCC)OCC	1.69%	–
CC(C)OC(=O)c1ccccc1	-4.73%	–
CCCCOCCOCCOCCCC	1.71%	–
NS(=O)(=O)c1cc(C(=O)NN2C[C@H]3[C@H]4CCC(C4)[C@H]3C2)ccc1Cl	-1.13% [at 42.5 µM]	–
O=C1CC2CC1C1CCCC21 (stereo not given)	2.34%	–
O=c1cc(CO)occ1O	14.7% [at 42.5 µM]	–
Nc1ccccc1S(=O)(=O)O	0.435%	–
Cn1c(N)c(N=O)c(=O)n(C)c1=O	-13.1%	–
Cc1nc2c([nH]1)c(=O)n(C)c(=O)n2Cc1ccco1	0.504% [at 42.5 µM]	–
CC(C)(O)C(=O)c1ccccc1	3.27%	–
CCCCCCCCCCCCCC=O	6.66% [at 8.39 µM]	–
CN1CCC(=C2c3ccccc3CC(=O)c3sccc32)CC1	-30.9% [at 42.5 µM]	–
CCc1ccc(O)c(OC)c1	4.66%	–
Cc1[nH]c(=O)c(C#N)cc1-c1ccc2nccn2c1	6.28% [at 42.5 µM]	–
